Our source for the composite z-score and z-score values is PubChem BioAssay.

Calls of active or inactive are those of the source.

Test [1] can be described thus: binders of probe aFSTL3 on microarray, primary screen, stem cell growth factor project, biochemical, small-molecule microarray, fluorescence 635/667 (AID 1064).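 Note: measures binding of the biotinylated anti-FSTL3 antibody to printed compounds.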 Conditions: higher = more signal.
Test [2] in a line: binders from COS7 lysate, DM2A8 probe, primary screen, torsin A project, cell lysate, small-molecule microarray, fluorescence 635/667 (AID 1065). Conditions: higher = more signal, COS7 lysate expressing mutant human TOR1A.
Test [3] can be described thus: binders of probe aFGF2 on microarray, primary screen, stem cell growth factor project, biochemical, small-molecule microarray, fluorescence 635/667 (AID 1067).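 Note: measures binding of biotinylated aFGF2 protein to printed compounds on slides; z-score merges feature fluorescence and signal-to-noise across triplicate slides.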 Conditions: higher = more signal.
A short description of test [4]: binders of probe aFGF10 on microarray, primary screen, stem cell growth factor project, biochemical, small-molecule microarray, fluorescence 635/667 (AID 1071).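 Note: score merges 667 nm spot intensity and signal to noise from triplicate slides.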 Conditions: higher = more signal.
Test [5] deals with Neurogenic locus notch homolog protein 2 (Homo sapiens) (UniProt Q04721). Description: Notch2 binders on small-molecule microarrays, primary screen, biochemical, small-molecule microarray, 635 nm fluorescence, stem cell growth factors (AID 1073). Conditions: Notch2 binding, higher = more signal.
Sequence of Neurogenic locus notch homolog protein 2 (Homo sapiens) (Q04721 whole entry, looked up, canonical isoform): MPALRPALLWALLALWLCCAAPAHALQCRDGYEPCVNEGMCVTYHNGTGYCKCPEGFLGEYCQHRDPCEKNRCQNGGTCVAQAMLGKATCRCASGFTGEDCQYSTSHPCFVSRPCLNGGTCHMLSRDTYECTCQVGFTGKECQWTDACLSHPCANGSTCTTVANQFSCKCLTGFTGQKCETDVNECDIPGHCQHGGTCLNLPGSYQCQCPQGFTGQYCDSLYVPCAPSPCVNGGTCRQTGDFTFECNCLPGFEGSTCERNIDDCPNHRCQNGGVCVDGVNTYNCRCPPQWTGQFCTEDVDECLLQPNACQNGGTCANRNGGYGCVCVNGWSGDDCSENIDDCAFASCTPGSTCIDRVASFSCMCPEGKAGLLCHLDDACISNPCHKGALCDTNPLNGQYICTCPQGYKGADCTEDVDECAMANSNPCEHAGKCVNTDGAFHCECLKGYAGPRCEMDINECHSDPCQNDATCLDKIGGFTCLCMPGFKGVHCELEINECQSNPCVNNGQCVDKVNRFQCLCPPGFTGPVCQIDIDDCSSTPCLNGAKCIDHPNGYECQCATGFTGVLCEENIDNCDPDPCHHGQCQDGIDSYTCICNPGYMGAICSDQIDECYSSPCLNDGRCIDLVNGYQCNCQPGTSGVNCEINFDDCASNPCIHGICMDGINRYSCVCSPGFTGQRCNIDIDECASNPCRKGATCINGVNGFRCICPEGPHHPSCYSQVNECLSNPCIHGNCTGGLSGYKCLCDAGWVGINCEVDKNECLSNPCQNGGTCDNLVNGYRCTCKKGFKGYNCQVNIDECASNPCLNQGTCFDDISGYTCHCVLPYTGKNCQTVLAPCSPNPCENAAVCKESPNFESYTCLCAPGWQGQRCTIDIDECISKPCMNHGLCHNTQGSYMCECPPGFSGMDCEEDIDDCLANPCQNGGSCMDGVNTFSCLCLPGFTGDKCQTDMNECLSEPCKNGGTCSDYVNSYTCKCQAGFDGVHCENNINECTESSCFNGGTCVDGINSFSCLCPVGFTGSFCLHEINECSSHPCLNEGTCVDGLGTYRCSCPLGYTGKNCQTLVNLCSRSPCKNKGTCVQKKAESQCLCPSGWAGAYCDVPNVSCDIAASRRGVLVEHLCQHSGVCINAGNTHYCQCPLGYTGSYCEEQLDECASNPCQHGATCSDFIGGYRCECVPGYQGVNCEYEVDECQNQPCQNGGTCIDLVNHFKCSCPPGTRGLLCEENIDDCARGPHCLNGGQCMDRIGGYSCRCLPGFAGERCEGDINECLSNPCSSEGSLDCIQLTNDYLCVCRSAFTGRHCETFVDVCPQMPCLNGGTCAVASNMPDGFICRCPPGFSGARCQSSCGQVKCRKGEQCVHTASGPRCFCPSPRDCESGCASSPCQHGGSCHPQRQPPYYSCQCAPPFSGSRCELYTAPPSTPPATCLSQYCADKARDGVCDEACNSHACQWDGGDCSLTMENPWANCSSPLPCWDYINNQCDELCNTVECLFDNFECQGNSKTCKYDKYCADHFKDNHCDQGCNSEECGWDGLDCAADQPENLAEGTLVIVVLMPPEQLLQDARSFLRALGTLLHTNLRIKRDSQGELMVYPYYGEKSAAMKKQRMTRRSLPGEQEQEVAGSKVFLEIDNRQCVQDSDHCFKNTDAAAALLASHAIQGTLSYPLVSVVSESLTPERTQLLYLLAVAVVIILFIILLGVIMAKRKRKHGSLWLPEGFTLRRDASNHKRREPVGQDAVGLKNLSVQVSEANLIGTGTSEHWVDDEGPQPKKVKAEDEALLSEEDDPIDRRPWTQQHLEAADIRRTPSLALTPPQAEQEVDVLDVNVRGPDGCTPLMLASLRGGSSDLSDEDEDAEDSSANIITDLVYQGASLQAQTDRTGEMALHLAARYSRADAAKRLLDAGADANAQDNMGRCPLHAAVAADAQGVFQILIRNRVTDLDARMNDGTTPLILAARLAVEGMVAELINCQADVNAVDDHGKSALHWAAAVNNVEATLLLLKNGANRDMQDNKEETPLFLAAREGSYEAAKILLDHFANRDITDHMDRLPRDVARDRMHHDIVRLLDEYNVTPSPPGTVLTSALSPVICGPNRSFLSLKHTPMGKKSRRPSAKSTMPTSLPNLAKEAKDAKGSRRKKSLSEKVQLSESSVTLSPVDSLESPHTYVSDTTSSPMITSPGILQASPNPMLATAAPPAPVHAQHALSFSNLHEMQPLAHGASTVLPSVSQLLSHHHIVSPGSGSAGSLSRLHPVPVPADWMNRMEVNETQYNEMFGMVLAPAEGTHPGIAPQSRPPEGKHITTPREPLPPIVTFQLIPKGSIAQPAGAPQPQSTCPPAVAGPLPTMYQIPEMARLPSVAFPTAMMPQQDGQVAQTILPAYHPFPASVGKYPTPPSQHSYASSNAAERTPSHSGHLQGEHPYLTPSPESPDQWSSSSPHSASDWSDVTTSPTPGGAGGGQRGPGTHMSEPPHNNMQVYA
Test [6] addresses Pro-neuregulin-1, membrane-bound isoform (Homo sapiens) (UniProt Q02297). As to the kind of experiment: NRG1 binders on small-molecule microarrays, primary screen, psychiatric disease protein project, biochemical, small-molecule microarray, fluorescence 635/667 (AID 1075).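 Note: score combines 667 nm spot fluorescence with signal to noise.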 As to conditions: NRG1 binding, 635 nm fluorescence, higher = more signal.
Test [7] has as its system Neuregulin-1 EGF-like domain. Description: binders of neuregulin-1 EGF-like domain, primary screen, biochemical, small-molecule microarray, 635 nm fluorescence (AID 1081).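 Note: binding of the protein to compounds printed on small-molecule microarray slides.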 Conditions: small-molecule microarray binding, higher = more signal.
A short description of test [8]: FRG1 promoter luciferase signal modulators, primary screen, FRG1 inhibition for FSHD, cell-based, C2C12 myotubes, firefly/Renilla luciferase, luminescence (AID 1084). Conditions: higher = more signal, called active from +8 up or from −8 down.
A short description of test [9]: binders of probe aFST on microarray, primary screen, stem cell growth factor project, biochemical, small-molecule microarray, fluorescence 635/667 (AID 1086).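 Note: score merges 667 nm fluorescence with signal-to-noise of each printed compound spot.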 Conditions: higher = more signal.
Test [10] in a line: binders of probe aHhip on microarray, primary screen, stem cell growth factor project, biochemical, small-molecule microarray, fluorescence 635/667 (AID 1087).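 Note: score merges spot fluorescence at 667nm with spot signal to noise ratio.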 Conditions: higher = more signal.
For test [11], the system named is PRMT1 (protein arginine N-methyltransferase 1). As to the kind of experiment: PRMT1 binders on small-molecule microarrays, primary screen, biochemical, small-molecule microarray, 635 nm fluorescence (AID 1088).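 Note: binding of Prmt1 protein to compounds spotted on small-molecule microarray slides.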 As to conditions: small-molecule microarray binding, higher = more signal.
A short description of test [12]: yeast growth modulation, basal conditions, primary screen, YJM789 clinical isolate, OD600, 24 h (AID 1089).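 Note: growth of clinical yeast isolate S. cerevisiae YJM 789 seeded 1000 cells per well; test concentration not given here.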 As to conditions: S. cerevisiae YJM789 growth, higher = more signal, called active from +8 up or from −8 down.
The nature of test [13]: fission yeast growth modulation, primary screen, strain 972, OD600, 24 h, no modulator (AID 1090).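 Note: basal condition with compound alone and no growth modifier present; test concentration not given here.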 As to conditions: S. pombe 972 growth, higher = more signal, called active from +8 up or from −8 down.
Test [14] can be described thus: S. cerevisiae growth modulation with rapamycin, primary screen, strain BY4716, OD600, 96 h (AID 1091). Note: test concentration not given here. Conditions: higher = more signal, called active from +8 up or from −8 down.
Test [15] has as its target Torsin-1A-interacting protein 2 (Homo sapiens) (UniProt Q8NFQ8). Description: LULL1 binders on small-molecule microarray, primary screen, cell lysate, human LULL1 lysate, 635/667 nm fluorescence (AID 1092).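 Note: probe is lysate of COS7 cells overexpressing human LULL1; score merges per-feature 667 nm fluorescence with signal-to-noise.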 As to conditions: hLULL1 lysate binding, 635 nm fluorescence, higher = more signal.
A short description of test [16]: E. coli growth modulation, two-sided OD650, primary screen, E. coli filamentation project, strain DRC41, 24 h (AID 1093).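 Note: MC1000 strain lacking acrAB efflux and sulA so SOS filamentation is blocked; test concentration not given here.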 As to conditions: OD650, 24 h, higher = more signal, called active from +8 up or from −8 down.
The nature of test [17]: small-molecule microarray binders of probe aLefty2, primary screen, biochemical, biotinylated probe, 635/667 nm fluorescence (AID 1094).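 Note: score merges spot fluorescence near 667 nm with spot signal-to-noise ratio.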 As to conditions: higher = more signal.
The test system of test [18] is Noggin (protein binding on small-molecule microarray). As to the kind of experiment: Noggin binders on small-molecule microarray, primary screen, biochemical, 635/667 nm fluorescence (AID 1095).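 Note: score merges 667 nm feature fluorescence with signal to noise over triplicate slides.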 As to conditions: 635 nm fluorescence, higher = more signal.
Test [19] has as its target Neurogenic locus notch homolog protein 3 (Homo sapiens) (UniProt Q9UM47). As to the kind of experiment: NOTCH3 binders on small-molecule microarray, primary screen, biochemical, 635/667 nm fluorescence (AID 1096). As to conditions: NOTCH3 binding, 635 nm fluorescence, higher = more signal.
A short description of test [20]: small-molecule microarray binders of probe aEGFR, primary screen, biochemical, biotinylated probe, 635/667 nm fluorescence (AID 1097).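 Note: probe is a biotinylated anti-EGFR antibody binding compounds printed on slides; score combines fluorescence near 667 nm and signal to noise of each spot.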 Conditions: higher = more signal.

Sequence of Neurogenic locus notch homolog protein 3 (Homo sapiens) (Q9UM47 whole entry, looked up): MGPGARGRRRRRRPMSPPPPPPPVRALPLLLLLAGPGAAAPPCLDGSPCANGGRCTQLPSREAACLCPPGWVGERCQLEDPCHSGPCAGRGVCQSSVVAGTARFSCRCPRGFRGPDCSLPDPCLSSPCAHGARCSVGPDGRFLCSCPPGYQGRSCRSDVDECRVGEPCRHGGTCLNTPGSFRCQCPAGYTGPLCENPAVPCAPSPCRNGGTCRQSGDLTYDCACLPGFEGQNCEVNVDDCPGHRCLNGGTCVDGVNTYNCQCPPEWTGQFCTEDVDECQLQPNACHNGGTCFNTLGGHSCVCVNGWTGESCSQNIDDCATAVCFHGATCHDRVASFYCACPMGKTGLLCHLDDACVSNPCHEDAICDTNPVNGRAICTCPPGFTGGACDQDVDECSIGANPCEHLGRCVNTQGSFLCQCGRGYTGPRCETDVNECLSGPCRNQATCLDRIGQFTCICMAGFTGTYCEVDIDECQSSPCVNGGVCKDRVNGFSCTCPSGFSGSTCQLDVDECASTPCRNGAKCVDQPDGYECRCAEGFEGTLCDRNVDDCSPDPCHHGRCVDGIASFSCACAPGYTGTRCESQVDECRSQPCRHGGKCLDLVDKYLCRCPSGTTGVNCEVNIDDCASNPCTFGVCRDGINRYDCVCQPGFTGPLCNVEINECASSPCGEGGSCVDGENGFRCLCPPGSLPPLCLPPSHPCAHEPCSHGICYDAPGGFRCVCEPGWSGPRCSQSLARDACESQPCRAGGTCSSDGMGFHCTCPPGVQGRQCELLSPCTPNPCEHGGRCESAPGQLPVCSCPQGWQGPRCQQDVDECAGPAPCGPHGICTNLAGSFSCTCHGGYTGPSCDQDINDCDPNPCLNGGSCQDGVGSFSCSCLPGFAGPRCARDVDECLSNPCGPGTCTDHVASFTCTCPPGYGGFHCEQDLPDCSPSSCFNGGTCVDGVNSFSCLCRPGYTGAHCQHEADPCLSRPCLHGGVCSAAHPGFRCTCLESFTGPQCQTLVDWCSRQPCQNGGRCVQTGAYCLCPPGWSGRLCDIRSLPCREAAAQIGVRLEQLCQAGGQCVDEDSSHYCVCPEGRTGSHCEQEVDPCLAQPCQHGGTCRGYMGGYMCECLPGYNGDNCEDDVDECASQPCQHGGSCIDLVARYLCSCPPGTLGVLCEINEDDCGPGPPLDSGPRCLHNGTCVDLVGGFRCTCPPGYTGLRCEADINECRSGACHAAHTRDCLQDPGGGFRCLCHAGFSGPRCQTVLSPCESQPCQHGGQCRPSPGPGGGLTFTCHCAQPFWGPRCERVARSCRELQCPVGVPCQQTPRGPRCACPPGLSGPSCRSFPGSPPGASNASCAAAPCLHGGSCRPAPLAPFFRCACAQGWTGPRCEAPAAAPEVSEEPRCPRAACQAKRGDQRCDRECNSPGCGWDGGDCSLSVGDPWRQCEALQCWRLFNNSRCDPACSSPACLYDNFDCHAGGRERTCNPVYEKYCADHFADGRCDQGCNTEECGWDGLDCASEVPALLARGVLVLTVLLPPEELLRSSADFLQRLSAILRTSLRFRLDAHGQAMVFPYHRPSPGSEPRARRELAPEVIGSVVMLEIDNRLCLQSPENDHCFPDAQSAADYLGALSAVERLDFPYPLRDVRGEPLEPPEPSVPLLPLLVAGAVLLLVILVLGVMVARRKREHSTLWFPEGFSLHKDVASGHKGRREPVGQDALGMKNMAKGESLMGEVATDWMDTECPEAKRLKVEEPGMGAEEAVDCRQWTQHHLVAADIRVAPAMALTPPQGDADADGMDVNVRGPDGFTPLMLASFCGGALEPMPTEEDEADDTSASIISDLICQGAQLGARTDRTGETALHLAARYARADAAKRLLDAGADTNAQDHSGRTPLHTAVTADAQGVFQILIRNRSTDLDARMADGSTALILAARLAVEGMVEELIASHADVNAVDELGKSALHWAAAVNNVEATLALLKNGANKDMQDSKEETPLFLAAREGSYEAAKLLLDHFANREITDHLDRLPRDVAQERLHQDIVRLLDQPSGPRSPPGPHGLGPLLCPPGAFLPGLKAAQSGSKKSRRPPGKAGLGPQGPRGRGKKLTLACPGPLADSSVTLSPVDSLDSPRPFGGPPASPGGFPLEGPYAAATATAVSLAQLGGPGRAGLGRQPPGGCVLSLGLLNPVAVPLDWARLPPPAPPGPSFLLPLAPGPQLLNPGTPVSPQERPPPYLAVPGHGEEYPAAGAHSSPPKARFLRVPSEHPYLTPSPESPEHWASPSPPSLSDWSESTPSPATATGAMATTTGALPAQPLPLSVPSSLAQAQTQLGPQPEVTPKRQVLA

For `O=C1[C@H]2C=C(I)[C@H](C[C@@H]2OCCCCCCO)[C@@]12CO2`, the composite z-score in test [1] was -0.123; in [2], 0.249; in test [3], -0.169; in test [4], 0.0956; in [5] it was 1.01; in test [6], -0.715. Moreover, the composite z-score in test [7] is -0.175; in test [9], -0.132; in test [10] it was -0.183; in [11] it was -0.134; in test [15], -0.505; in test [17], -0.121. For the same compound, the composite z-score is 0.263 in test [18], 1.13 in test [19] and -0.133 in test [20]. Further, the z-score in [8] is 0.622 (inactive); in test [12] it was -1.5 (inactive); in test [13] it was -2.19 (inactive); in [14] it was -0.384 (inactive); in test [16], -1.05 (inactive).
On to `CC(C)(C)N1CC=CC23O[C@@H]4/C=C\CCCOC(=O)C4[C@H]2C(=O)N(CCCCCO)[C@@H]3C1=O` (stereo not given in full), for which the composite z-score in test [1] is 1.26; in [2], -0.406; in [3], -0.227; in test [4] it was -0.668; in test [5], -0.545; in [6], -0.229. Also, the composite z-score in test [7] was -0.448; in [9], -1.09; in [10] it was 0.176; in test [11] it was -0.981; in [15], 0.389; in test [17], -0.114. In addition, the figures for the composite z-score in test [18], in test [19] and in [20] were -1.48, -0.457 and -0.289, respectively. The z-score was -0.106 (inactive) in test [8]; -0.143 (inactive) in test [12]; 0.0289 (inactive) in test [13]; -0.635 (inactive) in test [14]; -0.938 (inactive) in test [16].
As to `CC1CC/C=C\[C@H]2OC34C=CCN(Cn5nnc6ccccc65)C(=O)[C@H]3N(CCCCCCO)C(=O)[C@@H]4C2C(=O)O1` (stereo not given in full), the composite z-score was 0.372 in [1]; -1.11 in [2]; -0.176 in test [3]; -0.539 in test [4]; -0.964 in [5]; 2.14 in [6]. The composite z-score was 1.59 in [7]; -0.541 in [9]; -0.169 in [10]; -0.526 in [11]; 2.9 in test [15]; -0.205 in test [17]. For the same compound, the values for the composite z-score in [18], in [19] and in test [20] were -1.09, -0.368 and -0.33, respectively. The z-score is -0.863 (inactive) in [8]; 0.28 (inactive) in test [12]; -0.0728 (inactive) in [13]; 0.105 (inactive) in [14]; 0.167 (inactive) in test [16].
For the compound `COc1ccc([Si](C)(C)[C@H]2[C@H](CC(=O)N3CCC[C@H]3CO)O[C@@]3(C(=O)N(Cc4ccc(N5CCCCC5=O)cc4)c4ccccc43)[C@@H]2C)cc1`, the composite z-score in test [1] was -0.35; in [2], 0.227; in test [3] it was -0.0494; in test [4], 0.671; in [5], 0.565; in test [6] it was 1.33. The composite z-score in test [7] was 1.12; in [9], 0.536; in test [10], 0.0373; in [11], 1.54; in test [15], 2.51; in [17] it was -0.18. The composite z-score in test [18] is 1.41; in [19], 1.06; in test [20], -0.0531. The z-score in [8] was -4.24 (inactive); in test [12], -0.398 (inactive); in test [13], 0.591 (inactive); in [14] it was -0.801 (inactive); in test [16], 2.32 (inactive).
For the compound `COc1ccc(C#Cc2ccc3c(c2)[C@]2(C(=O)N3)[C@H](C(=O)O)[C@H]3C(=O)O[C@H](c4ccccc4)[C@H](c4ccccc4)N3[C@@H]2c2ccccc2OCCO)cc1`, the composite z-score is -1.04 in [1]; 0.485 in test [2]; -0.095 in test [3]; 0.991 in [4]; 1.26 in test [5]; 0.566 in test [6]. The composite z-score in test [7] was 1.07; in [9], -0.515; in test [10], -0.583; in [11], 1.54; in test [15], 2.2; in test [17], -0.321. The composite z-score in [18] came out at 0.597; in test [19], 1.04; in [20] it was 0.0458. Further, the z-score is 0.205 (inactive) in test [8]; 1.79 (inactive) in test [12]; 0.549 (inactive) in test [13]; 0.705 (inactive) in [14]; 0.969 (inactive) in [16].
